Test results: the supplement of paper PMC6555819

Key:
Experiment in all cases: PBM binding z-score (relative to random genomic background probes); higher = stronger binding; sequences stand for … in GC…GCGATTGACAGCGTAGAATGAAGG
[1] = test system: PPARg:RXRa DBDmut IVT, anti-RXR (DBD mutation: RXRa K156A/R161A, NR concentration 270 nM, RXRa partner concentration 90 nM)
Summary of the method: (§1)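 The probes on custom Agilent 4×180K protein-binding microarrays were double-stranded, with 34-nt variable regions bearing direct-repeat seeds, single-nucleotide variants, half-site ablations and random human genomic background sequences. Incubation lasted 1 h with ligand-free nuclear receptor dimers in PBS pH 7.4, 2% milk, 0.02% Triton X-100, 1 mM DTT, 0.2 mg/mL BSA and 0.4 mg/ml salmon testes DNA. Antibodies against each partner (one per run) detected bound dimers, and fluorescence scans were regression-normalized. Binding z-scores take the random background probes as reference.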

[2] = test system: PPARg:RXRa IVT, anti-PPARg (NR concentration 270 nM, RXRa partner concentration 90 nM)
Summary of the method: as §1

[3] = test system: PPARg DBDmut:RXRa IVT, anti-PPARg (DBD mutation: PPARg1 K132A/R137A, NR concentration 270 nM, RXRa partner concentration 90 nM)
Summary of the method: as §1

[4] = test system: PPARg DBDmut IVT, anti-PPARg (DBD mutation: PPARg1 K132A/R137A, NR concentration 270 nM)
Summary of the method: as §1

[5] = test system: PPARg homodimer (NR concentration 180 nM)
Summary of the method: as §1

[6] = test system: PXR:RXRa (NR concentration 270 nM, RXRa partner concentration 90 nM)
Summary of the method: as §1

[7] = test system: PXR homodimer (NR concentration 270 nM)
Summary of the method: as §1

[8] = test system: RARa:RXR (NR concentration 270 nM, RXRa partner concentration 90 nM)
Summary of the method: as §1

[9] = test system: RARa homodimer (NR concentration 270 nM)
Summary of the method: as §1

[10] = test system: RARb:RXRa (NR concentration 270 nM, RXRa partner concentration 90 nM)
Summary of the method: as §1

[11] = test system: RARb homodimer (NR concentration 270 nM)
Summary of the method: as §1

[12] = test system: RARg:RXRa (NR concentration 270 nM, RXRa partner concentration 90 nM)
Summary of the method: as §1

[13] = test system: RARg homodimer (NR concentration 270 nM)
Summary of the method: as §1

[14] = test system: RXRa DBDmut IVT, anti-RXR (DBD mutation: RXRa K156A/R161A, NR concentration 90 nM)
Summary of the method: as §1

[15] = test system: RXRa homodimer (NR concentration 180 nM)
Summary of the method: as §1

[16] = test system: THRa:RXRa (NR concentration 90 nM, RXRa partner concentration 90 nM)
Summary of the method: as §1

[17] = test system: THRa homodimer (NR concentration 90 nM)
Summary of the method: as §1

[18] = test system: VDR homodimer (NR concentration 270 nM)
Summary of the method: as §1

Sequence | PBM binding z-score [1] | PBM binding z-score [2] | PBM binding z-score [3] | PBM binding z-score [4] | PBM binding z-score [5] | PBM binding z-score [6] | PBM binding z-score [7] | PBM binding z-score [8] | PBM binding z-score [9] | PBM binding z-score [10] | PBM binding z-score [11] | PBM binding z-score [12] | PBM binding z-score [13] | PBM binding z-score [14] | PBM binding z-score [15] | PBM binding z-score [16] | PBM binding z-score [17] | PBM binding z-score [18]
TCGAGTAGGTTAGTCGGGGCATTGAGCCAACATA | 2.07 | 2.19 | -0.804 | -1.03 | -0.25 | -0.121 | -0.392 | 0.186 | -0.979 | 0.355 | 0.349 | -0.11 | 0.0255 | 0.159 | -0.18 | 1 | -0.457 | -0.0737
TCTTGTAGATCGACAGGAGGTTAAGAAAGATCGA | 0.885 | 0.145 | 0.496 | 0.679 | -0.189 | 0.501 | -0.189 | 0.459 | -0.333 | 0.401 | 0.302 | 0.34 | 0.0753 | 0.223 | 0.86 | 0.713 | -0.764 | -0.181
TCTAGTTAGTCACGGAGGTCACACACGACGGGTA | 1.76 | 2.1 | 1.18 | 0.869 | 2.2 | 4.09 | 1.01 | 4.71 | 1.62 | 3.26 | 3.95 | 3.7 | 3.44 | 1.24 | 4.28 | 3.56 | 2.59 | 1.97
CGTCCAAGGTCAGAGAGGTCAGTGGATGCCGAGT | 2.81 | 3.74 | 0.146 | 0.0263 | 3.71 | 6.17 | 11.7 | 5.33 | 0.8 | 5.38 | 5.54 | 6.26 | 7.05 | 3.42 | 5.46 | 4.29 | 3.05 | 5.52
ACTAGTTGGTCAGCTGAGGTGACACACAATTCGG | 1.56 | 2 | 0.518 | 0.422 | 0.486 | 0.897 | 0.101 | 1.27 | -0.129 | 1.45 | 1.74 | 1.34 | 1.29 | -0.108 | 0.902 | 4.41 | 2.03 | 0.149
CATTACGGGTCACTCCAGGTTATAGCATCGGAGT | 3.99 | 4.96 | 1.72 | 1.65 | 2.09 | 5.11 | 0.705 | 3.78 | 0.9 | 3.97 | 3.31 | 4.59 | 4.57 | 1.53 | 4.65 | 5.06 | 0.963 | 1.83
TAGCCTAGGTCATGCGGTCCAGTATAGTGTCGGC | 1.68 | 3.01 | -0.501 | 0.0737 | 0.743 | 1.77 | 0.0796 | 2.22 | -0.726 | 3.79 | 3.08 | 3.75 | 4.51 | 1.05 | 2.94 | 3 | 1.32 | 1.54
GCAGACAGGTGAAACGCAGGGAACTCAGGGTGGC | 0.902 | 0.213 | 0.0548 | -0.787 | 0.0817 | -0.255 | -0.624 | 0.127 | -0.901 | 0.545 | -0.128 | 0.193 | 0.108 | -1.09 | 0.587 | 0.258 | -0.443 | -0.619
AGAATGAGGTTATTAAGAACAGGGAATTGCGGTC | 3.07 | 2.57 | 0.828 | 0.0753 | 0.538 | 1.13 | 0.548 | 1.32 | 0.488 | 1.4 | 0.842 | 1.14 | 0.783 | 2.06 | 1.67 | 2.23 | 0.503 | 1.27
ATCGAAAGGTCGACGAGGTGAGGATACACCGTTT | 0.8 | 2.39 | 0.388 | 0.42 | 1.72 | 2.77 | 0.496 | 3.52 | 0.262 | 3.98 | 3.11 | 4.27 | 4.37 | 1.15 | 4.45 | 4.09 | 2.24 | 1.2
AGAATGAGGTTATTAACATCAGGGAATTGCGGTC | 2.7 | 2.3 | 0.432 | 0.815 | 0.441 | 1.18 | 0.616 | 1.36 | 0.203 | 1.2 | 0.673 | 1.11 | 0.779 | 1.83 | 1.67 | 2.13 | 0.447 | 1.12
GATACAGGGTCAGCTAGAGGCCATAGTATGGAAA | 0.981 | 2.33 | 0.47 | -0.0794 | 2.26 | 3.96 | 0.241 | 4.62 | 0.222 | 4.15 | 3.52 | 6.77 | 4.83 | 1.57 | 3.96 | 3.29 | 0.486 | 1.33
AATACAGGGTCATCGTAGGCCATAGTACGCACAG | 3 | 4.39 | 3 | 2.05 | 3.8 | 5.45 | 0.773 | 5.17 | 0.832 | 4.27 | 3.72 | 5.77 | 4.97 | 3.55 | 6.52 | 4.94 | 1.54 | 3.64
GCTAGTTGGTCAGAAAAAGGTCACACACCGGTCG | 0.771 | 2.29 | -0.31 | -0.0601 | 4.2 | 4.56 | 1.01 | 5.62 | 1.53 | 4.17 | 5.21 | 5.28 | 4.72 | 0.268 | 4.82 | 3.52 | 1.44 | 1.71
